Values joined by “and” are separate entries in the source; they are usually repeats but may differ in a detail not shown here. Identical values can stand only once. Results filed as inconclusive are left out. Active and inactive are the calls of the source. The calls were made as follows, unless noted: active = hit-call score of the fitted dose curve at least 0.9, where 1 is the maximum; inactive = score below 0.9.
How the values were obtained:
[1] = ATG_NFI_CIS: Attagene CIS-FACTORIAL HepG2 Assay for human Nuclear Factor I (NFI) (AID 2282989); conditions: HepG2 cis-regulatory reporter, NFI response element transcription; actives raise or lower the signal
Outline: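 Cells: human liver HepG2, transiently transfected with promoter-regulated reporter transcription units. Exposure 24 h. Detection: fluorescent RT-PCR products separated by capillary electrophoresis, normalised to DMSO negative control.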

[2] = molecular target: Myc proto-oncogene protein (Homo sapiens) (UniProt P01106); assay: ATG_Myc_CIS: Attagene CIS-FACTORIAL HepG2 Assay for human Myelocytomatosis (Myc) Proto-Oncogene Transcription Factor (AID 2282990); conditions: HepG2, Attagene cis-reporter transcription factor activity; actives raise or lower the signal
Outline: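 Cells of the HepG2 human liver line bear multiple cis-driven reporter transcription units. Reporter mRNA after 24 h exposure is reverse-transcribed, amplified, labelled and resolved by capillary electrophoresis, with gain- or loss-of-signal fitting relative to DMSO.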

[3] = ATG_NF_kB_CIS: Attagene CIS-FACTORIAL HepG2 Assay for human Nuclear Factor Kappa B (NF-kB) (AID 2282991); conditions: HepG2 Attagene cis-factorial NF-kB reporter mRNA; actives raise or lower the signal
Outline: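 HepG2 cells transfected with cis-promoter-driven reporter units, so endogenous transcription factor activity is measured. Reporter mRNA quantified 24 h after dosing by RT-PCR and capillary electrophoresis, with bidirectional fitting against DMSO.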

[4] = ATG_NRF2_ARE_CIS: Attagene CIS-FACTORIAL HepG2 Assay for human Nuclear Factor Erythroid 2 Related Factor 2 (NFR2) response to Antioxidant Response Elements (ARE) (AID 2282992); conditions: HepG2 Attagene ARE/NRF2 reporter, transcription factor activity; actives raise or lower the signal;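 as to AC50: reporter mRNA level measured by RT-PCR and capillary electrophoresis fluorescence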
Outline: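 HepG2 cells transiently transfected with multiplexed cis-regulated reporter transcription units measure endogenous transcription factor activity. Reporter mRNA at 24 h is quantified by RT-PCR, fluorescent labelling and capillary electrophoresis, with bidirectional fitting relative to DMSO.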

[5] = ATG_Oct_MLP_CIS: Attagene CIS-FACTORIAL HepG2 Assay for human Octamer-Binding Transcription Factor (Oct) (AID 2282993); conditions: HepG2 Attagene cis-factorial Oct reporter, mRNA; actives raise or lower the signal
Outline: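 HepG2, transient MRTU transfection, cis promoter elements; 24 h dosing; RT-PCR/CE fluorescence read-out of reporter mRNA; fit both directions vs DMSO.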

[6] = molecular target: human Peroxisome Proliferator-activated Receptor alpha (PPARa), PPARA (gene 5465) (UniProt Q07869); assay: ATG_PPARa_TRANS: Attagene TRANS-FACTORIAL HepG2 Assay for human Peroxisome Proliferator-activated Receptor alpha (PPARa) (AID 2283001; active = hit-call score of the fitted dose curve at least 0.9, where 1 is the maximum)
Outline: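 Reporter transcripts from GAL4-UAS units in transfected HepG2 were quantified 24 h after dosing. Detection used reverse transcription, PCR, fluorescent primer extension and capillary electrophoresis, with DMSO as baseline.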

[7] = molecular target: human Peroxisome Proliferator-activated Receptor delta (PPARd), PPARD (gene 5467) (UniProt Q03181); assay: ATG_PPARd_TRANS: Attagene TRANS-FACTORIAL HepG2 Assay for human Peroxisome Proliferator-activated Receptor delta (PPARd) (AID 2283002; active = hit-call score of the fitted dose curve at least 0.9, where 1 is the maximum)
Outline: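 Cell-based TRANS reporter: HepG2, transient MRTU transfection, 24 h exposure. Readout = reporter mRNA (RT-PCR/CE, 6-FAM). Gain-of-signal fit vs DMSO control.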

[8] = molecular target: Retinoic acid receptor alpha (Homo sapiens) (UniProt P10276); assay: ATG_RARa_TRANS: Attagene TRANS-FACTORIAL HepG2 Assay for human Retinoic Acid Receptor alpha (RARa) (AID 2283005; active = hit-call score of the fitted dose curve at least 0.9, where 1 is the maximum)
Outline: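 Reporter transcripts, measured by RT-PCR with fluorescent labeling and capillary electrophoresis after 24 h dosing, reflect activity of an exogenous human RARa–GAL4 fusion in transiently transfected HepG2. Fitted for increase relative to DMSO.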

[9] = molecular target: Nuclear receptor subfamily 1 group I member 2 (Homo sapiens) (UniProt O75469); assay: ATG_PXR_TRANS: Attagene TRANS-FACTORIAL HepG2 Assay for human Pregnane X Receptor (PXR) (AID 2283008; active = hit-call score of the fitted dose curve at least 0.9, where 1 is the maximum)
Outline: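 HepG2 cells transiently transfected with multiple reporter units, here a PXR-GAL4 chimera driving a GAL4-UAS reporter; 24 h compound exposure. Reporter mRNA measured by RT-PCR, FAM labelling and capillary electrophoresis; gain of signal fitted against DMSO baseline.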

[10] = molecular target: Cellular tumor antigen p53 (Homo sapiens) (UniProt P04637); assay: ATG_p53_CIS: Attagene CIS-FACTORIAL HepG2 Assay for human p53 Transcription Factor (AID 2282994); conditions: HepG2 p53 cis-element reporter, Attagene mRNA; actives raise or lower the signal
Outline: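 HepG2 cells transiently transfected with multiplexed cis-regulated reporter transcription units read endogenous TF activity. After 24 h compound exposure, reporter mRNA was quantified by RT-PCR, fluorescent labelling, HpaI digestion and capillary electrophoresis; bidirectional fits versus DMSO baseline.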

[11] = molecular target: human Retinoic Acid Receptor gamma (RARg), RARG (gene 5916) (UniProt P13631); assay: ATG_RARg_TRANS: Attagene TRANS-FACTORIAL HepG2 Assay for human Retinoic Acid Receptor gamma (RARg) (AID 2283009; active = hit-call score of the fitted dose curve at least 0.9, where 1 is the maximum)
Outline: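 HepG2, RARg-GAL4 TRANS system, 24 h exposure; reporter mRNA by RT-PCR + CE fluorescence; increase over DMSO.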

[12] = molecular target: Peroxisome proliferator-activated receptor gamma (Homo sapiens) (UniProt P37231); assay: ATG_PPARg_TRANS: Attagene TRANS-FACTORIAL HepG2 Assay for human Peroxisome Proliferator-activated Receptor-gamma (PPARg) (AID 2283007; active = hit-call score of the fitted dose curve at least 0.9, where 1 is the maximum)
Outline: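 HepG2 cells are transiently transfected with GAL4-UAS reporter units driven by chimeric NR-Gal4 fusions and dosed for 24 h. Reporter mRNA is quantified by RT-PCR, 6-FAM labelling, HpaI digestion and capillary electrophoresis. Induction is scored against DMSO.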

[13] = BSK_3C_TissueFactor: BioMAP Diversity Plus: 3C Assay for Tissue Factor Biomarker Activity (AID 2282997); conditions: BioMAP 3C HUVEC, tissue factor biomarker readout; actives raise or lower the signal
Outline: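 Human vascular primary cells (umbilical vein endothelium) received test chemical; Tissue Factor was determined by ELISA at 24 h, and both gain and loss of signal versus DMSO were fitted.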

[14] = BSK_3C_VCAM1: BioMAP Diversity Plus: 3C Assay for Vascular cell adhesion molecule 1 (VCAM1) Biomarker Activity (AID 2282999); conditions: BioMAP 3C HUVEC, VCAM1 ELISA, cytokine-stimulated; actives raise or lower the signal
Outline: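 Endothelial cells from human umbilical vein are treated with test chemical. At 24 h, VCAM-1 is measured by ELISA, and responses in either direction are fitted relative to DMSO.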

[15] = BSK_4H_Eotaxin3: BioMAP Diversity Plus: 4H Assay for Eotaxin 3 Biomarker Activity (AID 2283000); conditions: primary human endothelial cells (HUVEC); actives raise or lower the signal
Outline: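 Readout is Eotaxin-3 (CCL26) level by ELISA in primary human umbilical vein endothelial cells harvested 24 h after chemical exposure; activity fitted in both directions against DMSO control.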

[16] = read-out: Intercellular Adhesion Molecule 1 (ICAM1), ICAM1 (gene 3383); assay: BSK_3C_ICAM1: BioMAP Diversity Plus: 3C Assay for Intercellular Adhesion Molecule 1 (ICAM1) Biomarker Activity (AID 2283003); conditions: primary human endothelial cells (HUVEC); actives raise or lower the signal
Outline: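 Human vascular endothelial primary cells, 3C conditions, 24 h treatment. ICAM-1 by ELISA.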

[17] = BSK_3C_Proliferation: Cell Proliferation Assessment in the BioMAP Diversity Plus: 3C Assay (AID 2283006); conditions: primary human endothelial cells (HUVEC);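 also: potency may reflect either rise or fall in cell number versus DMSO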
Outline: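 Proliferation of human vascular endothelial primary cells after 48 h dosing, quantified as SRB-stained protein at 560 nm relative to DMSO.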

[18] = molecular target: human RAR-related Orphan Receptor beta (RORb), RORB (gene 6096) (UniProt Q92753); assay: ATG_RORb_TRANS: Attagene TRANS-FACTORIAL HepG2 Assay for human RAR-related Orphan Receptor beta (RORb) (AID 2283010; active = hit-call score of the fitted dose curve at least 0.9, where 1 is the maximum)
Outline: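 In this TRANS-format test, human HepG2 cells express chimeric NR-Gal4 fusion proteins driving GAL4-UAS reporters. After 24 h dosing, reporter transcripts are measured by fluorescent RT-PCR/capillary electrophoresis, with DMSO as negative control.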

[19] = molecular target: human Retinoic Acid Receptor beta (RARb), RARB (gene 5915) (UniProt P10826); assay: ATG_RARb_TRANS: Attagene TRANS-FACTORIAL HepG2 Assay for human Retinoic Acid Receptor beta (AID 2283004; active = hit-call score of the fitted dose curve at least 0.9, where 1 is the maximum)
Outline: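 Readout is reporter mRNA induction: RNA reverse-transcribed, PCR-amplified, FAM-labelled, HpaI-cut and resolved by capillary electrophoresis. Transiently transfected HepG2 cells carrying exogenous NR–Gal4 chimeras were dosed for 24 h; activity fitted upward relative to DMSO.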

Measured: AC50

Chain of Cellular tumor antigen p53 (Homo sapiens) (P04637 whole entry, looked up): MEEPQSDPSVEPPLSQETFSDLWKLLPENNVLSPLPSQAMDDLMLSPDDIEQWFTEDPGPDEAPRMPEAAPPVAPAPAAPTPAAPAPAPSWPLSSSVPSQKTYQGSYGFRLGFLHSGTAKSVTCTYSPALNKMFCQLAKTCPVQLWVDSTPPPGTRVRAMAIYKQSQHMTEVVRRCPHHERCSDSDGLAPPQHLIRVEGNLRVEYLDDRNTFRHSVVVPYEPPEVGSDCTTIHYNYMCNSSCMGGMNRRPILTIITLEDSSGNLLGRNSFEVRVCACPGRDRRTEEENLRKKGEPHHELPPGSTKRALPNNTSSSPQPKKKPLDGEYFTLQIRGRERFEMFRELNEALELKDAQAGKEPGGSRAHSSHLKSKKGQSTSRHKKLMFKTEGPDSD
Chain of human Retinoic Acid Receptor beta (RARb), RARB (gene 5915) (P10826 whole entry, looked up, the tested form may be a part): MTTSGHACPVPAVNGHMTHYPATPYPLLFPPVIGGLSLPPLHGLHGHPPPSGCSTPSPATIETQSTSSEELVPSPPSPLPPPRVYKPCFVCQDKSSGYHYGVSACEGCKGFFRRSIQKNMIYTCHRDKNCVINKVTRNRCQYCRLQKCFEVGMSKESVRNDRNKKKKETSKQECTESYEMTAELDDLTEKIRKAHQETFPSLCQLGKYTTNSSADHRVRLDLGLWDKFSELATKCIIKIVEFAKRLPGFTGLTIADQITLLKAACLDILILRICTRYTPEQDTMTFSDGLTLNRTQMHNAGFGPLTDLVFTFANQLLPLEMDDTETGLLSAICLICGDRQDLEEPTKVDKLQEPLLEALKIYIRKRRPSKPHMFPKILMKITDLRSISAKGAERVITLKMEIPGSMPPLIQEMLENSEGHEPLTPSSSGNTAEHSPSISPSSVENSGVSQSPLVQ
Chain of human Retinoic Acid Receptor gamma (RARg), RARG (gene 5916) (P13631 whole entry, looked up, the tested form may be a part): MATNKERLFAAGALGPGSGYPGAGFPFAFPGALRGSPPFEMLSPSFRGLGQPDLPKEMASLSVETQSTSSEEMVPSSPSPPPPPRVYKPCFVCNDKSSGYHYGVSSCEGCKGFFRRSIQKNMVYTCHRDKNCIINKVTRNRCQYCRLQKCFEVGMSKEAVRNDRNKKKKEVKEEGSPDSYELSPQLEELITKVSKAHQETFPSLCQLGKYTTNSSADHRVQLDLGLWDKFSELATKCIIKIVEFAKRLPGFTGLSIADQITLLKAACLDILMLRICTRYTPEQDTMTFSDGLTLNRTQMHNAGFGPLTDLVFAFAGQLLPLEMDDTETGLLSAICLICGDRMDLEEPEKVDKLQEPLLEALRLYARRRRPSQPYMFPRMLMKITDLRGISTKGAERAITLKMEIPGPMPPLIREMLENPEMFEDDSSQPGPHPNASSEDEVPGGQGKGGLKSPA
Chain of Peroxisome proliferator-activated receptor gamma (Homo sapiens) (P37231 whole entry, looked up, the tested form may be a part): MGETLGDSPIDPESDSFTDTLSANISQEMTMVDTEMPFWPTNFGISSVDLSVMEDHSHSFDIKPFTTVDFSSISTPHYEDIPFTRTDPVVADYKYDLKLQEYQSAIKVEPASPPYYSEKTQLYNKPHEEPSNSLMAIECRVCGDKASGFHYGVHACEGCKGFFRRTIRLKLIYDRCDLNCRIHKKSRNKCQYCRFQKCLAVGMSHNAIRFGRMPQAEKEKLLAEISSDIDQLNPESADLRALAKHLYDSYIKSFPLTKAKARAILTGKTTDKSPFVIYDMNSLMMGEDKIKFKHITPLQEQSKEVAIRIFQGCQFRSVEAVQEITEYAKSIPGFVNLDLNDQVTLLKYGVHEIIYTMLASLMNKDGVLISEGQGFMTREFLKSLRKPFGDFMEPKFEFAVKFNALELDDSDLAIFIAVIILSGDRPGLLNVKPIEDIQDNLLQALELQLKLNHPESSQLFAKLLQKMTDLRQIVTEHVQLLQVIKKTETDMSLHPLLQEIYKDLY
Chain of Nuclear receptor subfamily 1 group I member 2 (Homo sapiens) (O75469 whole entry, looked up, the tested form may be a part): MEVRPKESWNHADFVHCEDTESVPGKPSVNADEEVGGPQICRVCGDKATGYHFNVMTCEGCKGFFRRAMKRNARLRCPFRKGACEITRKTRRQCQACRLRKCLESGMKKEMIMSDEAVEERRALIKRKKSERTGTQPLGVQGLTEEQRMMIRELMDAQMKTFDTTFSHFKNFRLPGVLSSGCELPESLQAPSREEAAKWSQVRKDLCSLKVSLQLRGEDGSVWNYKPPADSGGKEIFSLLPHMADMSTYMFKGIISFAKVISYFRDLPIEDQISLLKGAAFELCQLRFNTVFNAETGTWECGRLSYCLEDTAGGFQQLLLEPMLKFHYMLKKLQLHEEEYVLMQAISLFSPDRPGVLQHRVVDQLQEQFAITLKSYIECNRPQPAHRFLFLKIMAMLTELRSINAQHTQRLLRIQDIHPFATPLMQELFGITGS
Chain of human Peroxisome Proliferator-activated Receptor delta (PPARd), PPARD (gene 5467) (Q03181 whole entry, looked up): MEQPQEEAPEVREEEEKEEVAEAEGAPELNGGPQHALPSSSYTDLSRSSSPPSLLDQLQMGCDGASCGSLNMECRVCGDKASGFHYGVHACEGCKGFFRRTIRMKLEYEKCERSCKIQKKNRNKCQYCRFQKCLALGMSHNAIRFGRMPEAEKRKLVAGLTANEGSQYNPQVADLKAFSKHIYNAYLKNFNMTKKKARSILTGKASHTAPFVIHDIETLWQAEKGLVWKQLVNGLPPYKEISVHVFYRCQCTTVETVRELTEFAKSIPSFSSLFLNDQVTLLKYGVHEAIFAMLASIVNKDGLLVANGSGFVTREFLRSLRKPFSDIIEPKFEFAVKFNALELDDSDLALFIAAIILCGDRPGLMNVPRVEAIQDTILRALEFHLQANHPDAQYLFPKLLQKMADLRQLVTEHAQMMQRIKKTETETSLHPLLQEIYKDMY
Chain of human Peroxisome Proliferator-activated Receptor alpha (PPARa), PPARA (gene 5465) (Q07869 whole entry, looked up, the tested form may be a part): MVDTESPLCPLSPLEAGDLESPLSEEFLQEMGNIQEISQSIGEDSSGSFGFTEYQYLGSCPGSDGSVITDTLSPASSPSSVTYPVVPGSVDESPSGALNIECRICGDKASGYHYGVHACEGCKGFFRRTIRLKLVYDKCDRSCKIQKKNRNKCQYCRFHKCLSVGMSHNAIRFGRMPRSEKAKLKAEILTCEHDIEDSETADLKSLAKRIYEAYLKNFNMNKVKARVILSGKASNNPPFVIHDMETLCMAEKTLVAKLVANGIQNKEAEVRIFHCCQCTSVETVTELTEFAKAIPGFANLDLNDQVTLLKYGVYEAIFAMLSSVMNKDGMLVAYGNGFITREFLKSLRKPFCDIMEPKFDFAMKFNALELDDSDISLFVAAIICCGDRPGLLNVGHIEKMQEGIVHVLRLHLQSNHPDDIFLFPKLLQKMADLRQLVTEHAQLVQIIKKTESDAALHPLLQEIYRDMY
Chain of human RAR-related Orphan Receptor beta (RORb), RORB (gene 6096) (Q92753 whole entry, looked up, the tested form may be a part): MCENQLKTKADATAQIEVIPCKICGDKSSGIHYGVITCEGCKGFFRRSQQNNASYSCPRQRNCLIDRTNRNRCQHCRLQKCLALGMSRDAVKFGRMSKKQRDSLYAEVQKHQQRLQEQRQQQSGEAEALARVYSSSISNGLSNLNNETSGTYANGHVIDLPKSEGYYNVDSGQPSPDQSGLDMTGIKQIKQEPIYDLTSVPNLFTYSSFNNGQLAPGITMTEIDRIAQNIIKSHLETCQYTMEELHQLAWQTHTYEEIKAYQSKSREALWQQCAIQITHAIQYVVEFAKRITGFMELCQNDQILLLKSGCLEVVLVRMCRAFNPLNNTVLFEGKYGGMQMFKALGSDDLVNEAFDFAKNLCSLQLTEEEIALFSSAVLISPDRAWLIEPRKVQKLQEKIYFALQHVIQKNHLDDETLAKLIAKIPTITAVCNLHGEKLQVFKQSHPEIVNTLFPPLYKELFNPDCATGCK
Chain of Myc proto-oncogene protein (Homo sapiens) (P01106 whole entry, looked up): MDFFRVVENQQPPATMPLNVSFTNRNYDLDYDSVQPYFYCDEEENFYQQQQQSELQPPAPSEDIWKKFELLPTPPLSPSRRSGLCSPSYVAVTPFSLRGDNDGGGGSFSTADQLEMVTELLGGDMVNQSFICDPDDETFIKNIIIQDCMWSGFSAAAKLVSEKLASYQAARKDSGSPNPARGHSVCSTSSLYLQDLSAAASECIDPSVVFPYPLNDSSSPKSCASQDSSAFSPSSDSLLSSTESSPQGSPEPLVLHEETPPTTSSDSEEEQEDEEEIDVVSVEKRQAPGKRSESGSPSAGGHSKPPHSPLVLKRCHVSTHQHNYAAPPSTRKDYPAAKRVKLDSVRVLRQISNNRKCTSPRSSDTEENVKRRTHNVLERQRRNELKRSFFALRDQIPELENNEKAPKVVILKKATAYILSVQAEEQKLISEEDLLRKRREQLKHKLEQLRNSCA
Chain of Retinoic acid receptor alpha (Homo sapiens) (P10276 whole entry, looked up, the tested form may be a part): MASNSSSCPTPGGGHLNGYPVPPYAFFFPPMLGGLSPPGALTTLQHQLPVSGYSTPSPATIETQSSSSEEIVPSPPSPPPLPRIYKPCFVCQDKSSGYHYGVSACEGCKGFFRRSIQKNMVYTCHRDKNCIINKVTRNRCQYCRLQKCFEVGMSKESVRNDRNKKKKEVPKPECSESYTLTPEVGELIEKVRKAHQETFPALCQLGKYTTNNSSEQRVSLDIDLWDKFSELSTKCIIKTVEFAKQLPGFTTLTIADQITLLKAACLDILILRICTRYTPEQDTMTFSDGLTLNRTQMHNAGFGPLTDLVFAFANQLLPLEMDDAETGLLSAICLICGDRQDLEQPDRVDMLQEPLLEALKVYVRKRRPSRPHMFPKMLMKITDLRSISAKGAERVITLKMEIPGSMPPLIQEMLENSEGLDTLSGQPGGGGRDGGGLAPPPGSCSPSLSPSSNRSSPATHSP

CN(C)c1ccncc1
inactive: [1] | [2] | [3] | [4] | [5] | [6] | [7] | [8] | [9]

OCCOCCN1CCN(C2=Nc3ccccc3Sc3ccccc32)CC1
active: [4] 176 µM | [10] 75.8 µM | [9] 5.77 µM
inactive: [1] | [2] | [3] | [5] | [11]

Nc1c(S(=O)(=O)O)cc(Br)c2c1C(=O)c1ccccc1C2=O
active: [4] 73.8 µM | [12] 27.5 µM | [9] 40.2 µM
inactive: [1] | [2] | [3] | [5] | [6]

CC1(C)CCC[C@]2(C)[C@H]3CCO[C@]3(C)CC[C@@H]12
inactive: [1] | [2] | [3] | [5] | [14] | [7] | [12] | [11]
active: [4] 155 µM | [13] 32 µM and 30.7 µM | [15] 33.2 µM and 35 µM | [16] 31.2 µM and 38.9 µM | [17] 32.6 µM and 33.6 µM | [9] 32.6 µM

CCCCCCCCCCCCCCCC(=O)OC/C=C(C)/C=C/C=C(C)/C=C/C1=C(C)CCCC1(C)C
active: [4] 23.9 µM | [14] 20 µM | [17] 4.06 µM | [12] 37.9 µM | [9] 2.82 µM
inactive: [1] | [2] | [5] | [10] | [13] | [15] | [6] | [7] | [16] | [18]

O=C(O)c1ccc(O)cc1
inactive: [1] | [2] | [4] | [5] | [10] | [6] | [7] | [19] | [8] | [12] | [9] | [11]

O=C1OC(=O)c2c(Cl)c(Cl)c(Cl)c(Cl)c21
inactive: [1] | [2] | [4] | [5] | [10] | [6] | [7] | [19] | [18]

CCCOCCO
inactive: [1] | [2] | [4] | [5] | [10] | [6] | [19] | [12] | [9] | [18]

COC(=O)Nc1ccc(Cl)c(Cl)c1
inactive: [1] | [2] | [5] | [10] | [6] | [7] | [9]
active: [4] 100 µM | [12] 27.4 µM

— PubChem BioAssay (EPA / NIEHS)
